Our source for the z-score and composite z-score values is PubChem BioAssay.

Active and inactive are the calls of the source.

The nature of test [1]: optical density shifts of acrAB sulA E. coli – strain DRC41, OD650, 48 h, E. coli filamentation inducer project, primary screen (AID 1152).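 Also: E. coli MC1000 strain DRC41 lacking acrAB efflux pump and sulA.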 The conditions noted are these: higher = more signal, called active from +8 up or from −8 down.
The nature of test [2]: probe aLefty1 binding on compound microarray – biochemical, small-molecule microarray, 635/667 nm fluorescence, primary screen (AID 1153).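 Also: score merges spot fluorescence with signal-to-noise ratio from the scanned slide images.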 To be noted: higher = more signal.
Test [3] in a line: plasmodial surface anion channel blockers, osmotic lysis – cell-based, P. falciparum Indochina, OD700, 1 h, primary screen (AID 1154). The conditions noted are these: P. falciparum Indochina infected RBC osmotic lysis, higher = more signal, called active from +8 up or from −8 down.
Test [4] is described as follows: plasmodial surface anion channel blockers, osmotic lysis – cell-based, P. falciparum Indochina, OD700, 2 h, primary screen (AID 1155).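 Also: lysis reports solute entry through the parasite surface anion channel PSAC.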 The conditions noted are these: P. falciparum Indochina infected erythrocytes, higher = more signal, called active from +8 up or from −8 down.
A short description of test [5]: changes in parasitized red cell lysis, either direction – P. falciparum Indochina, OD700, 3 h, PSAC antagonist project, primary screen (AID 1156). To be noted: P. falciparum-infected erythrocytes, osmotic lysis, higher = more signal, called active from +8 up or from −8 down.
Test [6] is described as follows: plasmodial surface anion channel blockers, osmotic lysis – cell-based, P. falciparum Indochina, OD700, 18 h, primary screen (AID 1157). To be noted: P. falciparum Indochina infected erythrocytes, osmotic lysis OD700, 18 h; higher = more signal, called active from +8 up or from −8 down.
Test [7] is described as follows: S6 kinase pathway phospho-S6 level changes – cell-based, A549, cytoblot, luminescence, serum-stimulated, primary screen (AID 1158).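 Also: serum-stimulated A549 lung adenocarcinoma cells; signal is phosphorylated S6 detected by cytoblot immunostaining with HRP secondary.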 The conditions noted are these: 5 h, higher = more signal.
Test [8] deals with NADPH oxidase 2 (Homo sapiens) (UniProt P04839). The experiment in a line: compounds shifting NOX2 Amplex Red fluorescence – cell-based, HEK293-NOX2, PMA-stimulated, NOX inhibitor project, primary screen (AID 1159). Also: test concentration not given here. The conditions noted are these: 45 min, higher = more signal, called active from +8 up or from −8 down.
Test [9] has as its target NADPH oxidase 4 (Homo sapiens) (UniProt Q9NPH5). As to the kind of experiment: compounds shifting NOX4 Amplex Red fluorescence – cell-based, HEK293-NOX4, tetracycline-induced, NOX inhibitor project, primary screen (AID 1160). The conditions noted are these: HEK293-NOX4, Amplex Red H2O2 fluorescence, 45 min; higher = more signal, called active from +8 up or from −8 down.
Test [10] has as its target NADPH oxidase 5 (Homo sapiens) (UniProt Q96PH1). As to the kind of experiment: compounds shifting NOX5 Amplex Red fluorescence – cell-based, HEK293-NOX5, NOX inhibitor project, primary screen (AID 1161). The conditions noted are these: HEK293-NOX5, ionomycin, 45 min, higher = more signal.
Test [11] is described as follows: compound effects on lung adenocarcinoma cell viability – A549, calcein-AM fluorescence, 48 h, basal, profiling panel (AID 1162). Also: test concentration not given here. To be noted: higher = more signal.
The nature of test [12]: compound effects on differentiated 3T3-L1 adipocyte viability – cell-based, 3T3-L1 adipocytes, calcein-AM fluorescence, 48 h, basal, profiling panel (AID 1163). Also: test concentration not given here. To be noted: 3T3-L1 adipocytes viability, higher = more signal.
Test [13] in a line: compound effects on hepatocellular carcinoma cell viability – HepG2, calcein-AM fluorescence, 48 h, basal, profiling panel (AID 1164). Also: test concentration not given here. The conditions noted are these: higher = more signal.
The nature of test [14]: compound effects on multiple myeloma cell viability – MM1S, calcein-AM fluorescence, 48 h, basal, profiling panel (AID 1165). Also: test concentration not given here. The conditions noted are these: higher = more signal.
A short description of test [15]: calcein-AM signal in unstimulated myeloma cells – cell-based, calcein-AM fluorescence, 48 h, PK04 Diversity Set, profiling panel (AID 1166).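 Also: cells grown under basal conditions without added stimulus; test concentration not given here.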 To be noted: RPMI8226 myeloma viability, higher = more signal.
The nature of test [16]: JC-1 mitochondrial signal, unstimulated HepG2 cells – cell-based, JC-1 fluorescence, 24 h, 100 nL compound, profiling panel (AID 1167). Also: test concentration not given here. The conditions noted are these: HepG2 mitochondrial potential, higher = more signal.
Test [17] is described as follows: JC-1 mitochondrial signal, unstimulated adipocytes – cell-based, JC-1 fluorescence, 3T3-L1 adipocytes, 24 h, 100 nL compound, profiling panel (AID 1168). Also: test concentration not given here. To be noted: JC-1 mitochondrial fluorescence, higher = more signal, called active from +8 up or from −8 down.
Test [18] in a line: JC-1 mitochondrial signal, unstimulated myeloma cells – cell-based, JC-1 fluorescence, RPMI8226, 24 h, 100 nL compound, profiling panel (AID 1169). Also: test concentration not given here. The conditions noted are these: JC-1 mitochondrial potential fluorescence, higher = more signal.
A short description of test [19]: JC-1 mitochondrial signal, unstimulated MM1S myeloma – cell-based, JC-1 fluorescence, 24 h, 100 nL compound, profiling panel (AID 1170). Also: test concentration not given here. To be noted: MM1S mitochondrial potential, higher = more signal.
A short description of test [20]: resazurin metabolic signal in A549 cells – cell-based, resazurin fluorescence, 24 h, PK04 Diversity Set, profiling panel (AID 1171). Also: test concentration not given here. The conditions noted are these: A549 viability, higher = more signal, called active from +8 up or from −8 down.

Chain of NADPH oxidase 4 (Homo sapiens) (Q9NPH5 whole entry, looked up): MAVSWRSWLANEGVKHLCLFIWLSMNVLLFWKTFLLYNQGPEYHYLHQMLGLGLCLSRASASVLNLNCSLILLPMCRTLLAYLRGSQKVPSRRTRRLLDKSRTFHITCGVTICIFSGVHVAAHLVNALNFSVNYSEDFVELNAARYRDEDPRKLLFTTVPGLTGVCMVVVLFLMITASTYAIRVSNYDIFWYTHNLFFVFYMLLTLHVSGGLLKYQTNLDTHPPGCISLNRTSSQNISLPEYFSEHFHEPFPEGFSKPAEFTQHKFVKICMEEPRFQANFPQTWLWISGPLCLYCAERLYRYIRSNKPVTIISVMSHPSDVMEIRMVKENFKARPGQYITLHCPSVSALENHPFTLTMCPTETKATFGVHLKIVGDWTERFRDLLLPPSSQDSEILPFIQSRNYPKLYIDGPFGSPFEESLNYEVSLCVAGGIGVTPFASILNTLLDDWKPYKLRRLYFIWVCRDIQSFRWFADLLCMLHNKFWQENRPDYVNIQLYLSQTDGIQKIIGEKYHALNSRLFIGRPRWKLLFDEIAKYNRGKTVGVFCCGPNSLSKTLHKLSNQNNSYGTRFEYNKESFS
Chain of NADPH oxidase 2 (Homo sapiens) (P04839 whole entry, looked up): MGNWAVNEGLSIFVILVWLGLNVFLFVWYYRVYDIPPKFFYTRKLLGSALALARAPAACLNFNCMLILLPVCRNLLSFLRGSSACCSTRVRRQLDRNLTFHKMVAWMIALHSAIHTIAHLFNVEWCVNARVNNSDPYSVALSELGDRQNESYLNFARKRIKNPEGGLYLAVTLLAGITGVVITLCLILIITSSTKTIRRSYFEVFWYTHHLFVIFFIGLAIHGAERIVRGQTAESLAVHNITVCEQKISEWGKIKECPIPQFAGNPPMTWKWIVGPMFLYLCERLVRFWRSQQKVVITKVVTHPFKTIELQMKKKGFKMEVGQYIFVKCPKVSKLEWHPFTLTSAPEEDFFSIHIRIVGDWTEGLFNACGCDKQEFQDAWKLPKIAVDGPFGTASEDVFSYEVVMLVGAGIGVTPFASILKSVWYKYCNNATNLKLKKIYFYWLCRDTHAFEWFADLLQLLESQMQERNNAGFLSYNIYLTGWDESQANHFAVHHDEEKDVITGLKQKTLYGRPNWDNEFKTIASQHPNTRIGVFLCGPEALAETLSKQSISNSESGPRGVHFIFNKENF
Chain of NADPH oxidase 5 (Homo sapiens) (Q96PH1 whole entry, looked up): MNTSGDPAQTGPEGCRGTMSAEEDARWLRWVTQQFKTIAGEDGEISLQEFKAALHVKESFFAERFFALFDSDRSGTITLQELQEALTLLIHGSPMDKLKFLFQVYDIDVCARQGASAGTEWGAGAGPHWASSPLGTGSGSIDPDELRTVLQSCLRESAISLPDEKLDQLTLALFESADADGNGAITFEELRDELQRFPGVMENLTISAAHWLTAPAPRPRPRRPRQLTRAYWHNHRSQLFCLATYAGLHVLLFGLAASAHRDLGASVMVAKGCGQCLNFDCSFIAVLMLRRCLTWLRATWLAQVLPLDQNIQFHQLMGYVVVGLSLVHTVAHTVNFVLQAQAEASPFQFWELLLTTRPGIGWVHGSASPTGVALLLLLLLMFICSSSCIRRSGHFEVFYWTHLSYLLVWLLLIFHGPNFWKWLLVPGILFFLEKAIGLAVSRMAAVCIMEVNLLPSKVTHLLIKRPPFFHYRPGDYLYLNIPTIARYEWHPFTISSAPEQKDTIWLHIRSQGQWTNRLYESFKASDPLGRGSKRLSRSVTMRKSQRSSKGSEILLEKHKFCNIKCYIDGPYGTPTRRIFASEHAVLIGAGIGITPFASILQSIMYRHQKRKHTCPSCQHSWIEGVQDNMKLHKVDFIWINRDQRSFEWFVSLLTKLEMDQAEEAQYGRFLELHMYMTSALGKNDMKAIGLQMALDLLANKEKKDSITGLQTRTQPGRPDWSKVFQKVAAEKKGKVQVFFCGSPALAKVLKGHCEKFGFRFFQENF

With `CCOC(=O)[C@H](Cc1ccccc1)NC(=O)CCC1CC(OC(=O)NCCc2ccc(F)cc2)CC2(CCCC(COC(=O)NCc3ccccc3)O2)O1` (stereo not given in full), the z-score is -0.713 (inactive) in test [1]; -0.623 (inactive) in [3]; -0.567 (inactive) in test [4]; -0.857 (inactive) in test [5]; -0.144 (inactive) in [6]; 0.0765 in [7]. Further, the z-score in test [8] was -0.0815 (inactive); in [9] it was 1.21 (inactive); in test [10], 0.616; in test [11] it was 0.199; in test [12], -0.765; in [13], -0.12. For the same compound, the z-score in test [14] is 0.399; in test [15] it was -0.816; in [16], 0.968; in test [17] it was 0.509 (inactive); in test [18], -0.191; in [19], -0.266. The z-score in test [20] was 0.56 (inactive). The same compound returned a composite z-score in [2] of -0.152.

Take `O=C1[C@H]2[C@H]3[C@H](O)[C@H](O)CC(=NOC[C@@H](O)COCc4ccco4)[C@@H]3CC[C@H]2C(=O)N1C[C@@H]1CCCO1`: the z-score in test [1] was 0.916 (inactive); in test [3], 2.05 (inactive); in test [4], 0.544 (inactive); in [5] it was -0.0602 (inactive); in [6], 0.329 (inactive); in test [7], -0.605. In addition, the z-score in test [8] was 0.222 (inactive); in [9], 0.374 (inactive); in test [10], 0.382; in [11] it was 0.863; in [12], -1.2; in test [13] it was -0.128. Further, the z-score in test [14] was 0.524; in [15], -0.295; in [16], 0.607; in [17], 1.25 (inactive); in test [18], -0.32; in test [19], -0.796. Also, the z-score in test [20] is 0.0753 (inactive). Further, the composite z-score in test [2] was -0.0061.

As to `C=CC[C@@H]1C=C[C@H](ON=C(C)CCC(=O)OC[C@H]2O[C@H](c3ccccc3)C=C[C@@H]2Oc2ccc(OC)cc2)[C@@H](CO)O1`, the z-score in test [1] is 0.871 (inactive); in [3], 10.9 (active); in test [4], 1.25 (inactive); in test [5], 1.2 (inactive); in [6], 0.637 (inactive); in test [7] it was -0.0785. The z-score in [8] was -3.06 (inactive); in [9], 0.605 (inactive); in [10], -2.79; in test [11] it was 1.21; in test [12] it was -0.741; in test [13], -0.403. Moreover, the z-score in test [14] is -1.91; in [15], -0.428; in test [16], -0.859; in [17] it was 0.0616 (inactive); in test [18] it was 0.0738; in test [19], -1.02. The z-score in [20] is 0.524 (inactive). The compound also came in with a composite z-score in test [2] of -0.291.

`COc1ccc(O[C@@H]2[C@H](O)CO[C@@H]2C=Cc2ccccc2)cc1`: the z-score was -1.74 (inactive) in test [1]; 5.53 (inactive) in test [3]; -0.0327 (inactive) in [4]; 1.23 (inactive) in test [5]; -0.66 (inactive) in test [6]; 1.49 in test [7]. Further, the z-score in test [8] was 0.561 (inactive); in test [9] it was -0.92 (inactive); in test [10], -2.07; in [11] it was 0.069; in [12] it was 1.72; in test [13], -0.0757. The z-score was -2.82 in [14]; -1.1 in test [15]; 1.11 in test [16]; 0.6 (inactive) in test [17]; 0.132 in test [18]; 0.322 in [19]. For the same compound, the z-score in [20] was -0.548 (inactive). The compound further displayed a composite z-score in [2] of 0.417.

For `O=C1C[C@@H](O)[C@@H](O)[C@@H]2[C@@H]3C(=O)N(C[C@@H]4CCCO4)C(=O)[C@@H]3CC[C@H]12`, the z-score is 0.555 (inactive) in test [1]; 0.651 (inactive) in test [3]; 0.461 (inactive) in test [4]; -0.406 (inactive) in [5]; 0.376 (inactive) in test [6]; -0.0289 in [7]. Further, the z-score in [8] was -0.453 (inactive); in test [9] it was -0.111 (inactive); in [10], -0.0473; in [11], -0.232; in [12] it was -0.42; in test [13], 0.614. For the same compound, the z-score in [14] was 0.136; in [15], 0.433; in [16] it was 0.446; in test [17], 0.763 (inactive); in [18] it was -0.131; in test [19] it was -0.586. Moreover, in test [20], the z-score was -0.747 (inactive). The compound further had a composite z-score in [2] of -0.0969.

On to `COc1ccc(COC(=O)NN=C2C[C@@H](O)[C@@H](O)[C@@H]3[C@@H]4C(=O)N(Cc5ccccc5)C(=O)[C@@H]4CC[C@H]23)cc1`, for which the z-score in [1] is -0.0671 (inactive); in test [3], 8.9 (active); in [4] it was 0.507 (inactive); in test [5], -1.3 (inactive); in test [6], -1.17 (inactive); in test [7], -0.411. For the same compound, the z-score in test [8] was 1.43 (inactive); in [9], 0.954 (inactive); in test [10], 0.729; in [11] it was 0.203; in test [12], 0.649; in [13], -0.462. Further, the z-score in [14] is 0.451; in [15], -1.27; in test [16] it was 0.646; in [17], -0.585 (inactive); in test [18], 0.365; in test [19] it was -0.592. For the same compound, the z-score in [20] is 1.03 (inactive). Also, the composite z-score in test [2] worked out at 0.641.

With `O=C1CCCC=C1C(O)CCOC(c1ccccc1)(c1ccccc1)c1ccccc1` (stereo not given), the z-score is -1.03 (inactive) in test [1]; 1.52 (inactive) in test [3]; -0.349 (inactive) in [4]; -0.205 (inactive) in test [5]; -0.217 (inactive) in test [6]; -0.0632 in test [7]. The z-score was 1.69 (inactive) in test [8]; -1.48 (inactive) in test [9]; -0.832 in test [10]; -0.893 in test [11]; -0.268 in test [12]; -0.26 in [13]. In addition, the z-score in test [14] is -3.43; in [15], -3.62; in test [16], -2.77; in test [17], -0.115 (inactive); in [18], -0.879; in test [19], -0.0919. The z-score in test [20] was 0.418 (inactive). This compound returned a composite z-score in [2] of -0.0969.
